Compounds without any hit were thinned out: in the full panel of roughly 79,000, 15% have a hit. Values without a mark were called inactive. Calls of active or inactive are those of the source. Rule as the data show it: active = growth inhibition above about 70%; inactive = the rest.
How the values were obtained:
[1] = NCI Yeast Anticancer Drug Screen. Data for the rad50 strain (AID 155);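 also: 0% = growth of vehicle-only cultures of the same strain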; conditions: S. cerevisiae rad50 strain growth inhibition, stronger effect = higher value
Method in brief: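 Inhibition values express reduced yeast growth in compound-treated cultures relative to vehicle-treated controls.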

[2] = NCI Yeast Anticancer Drug Screen. Data for the mec2-1 strain (AID 157); conditions: S. cerevisiae mec2-1 strain, stronger effect = higher value
Method in brief: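 Test agents were screened against the mec2-1 yeast strain, with defined DNA repair or cell cycle alteration. Growth was scored as inhibition against vehicle-only controls.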

[3] = NCI Yeast Anticancer Drug Screen. Data for the sgs1 mgt1 strain (AID 161);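 also: 0% = growth of cultures given vehicle only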; conditions: S. cerevisiae sgs1 mgt1 strain, stronger effect = higher value
Method in brief: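 Read-out: growth inhibition vs vehicle controls. Cells: mutant yeast strain deficient in DNA damage repair.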

[4] = NCI Yeast Anticancer Drug Screen. Data for the cln2 rad14 strain (AID 165);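 also: 0% = growth equal to vehicle treated cultures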; conditions: S. cerevisiae cln2 rad14 strain, stronger effect = higher value
Method in brief: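 Growth of compound-exposed yeast (cln2 rad14 genotype) measured and expressed as inhibition relative to vehicle.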

[5] = NCI Yeast Anticancer Drug Screen. Data for the bub3 strain (AID 167); conditions: S. cerevisiae bub3 mutant strain, stronger effect = higher value
Method in brief: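 Steps: expose the mutant yeast strain to compound; grow alongside vehicle-treated cultures; measure growth; express inhibition against the vehicle cultures.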

[6] = NCI Yeast Anticancer Drug Screen. Data for the mlh1 rad18 strain (AID 175); conditions: S. cerevisiae mlh1 rad18 strain growth inhibition, stronger effect = higher value
Method in brief: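 In this whole-cell yeast screen, a strain with altered DNA damage repair is challenged with compound, and its growth is measured against matched vehicle-treated controls.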

[7] = at 5.0 µM (retest, dose inferred, filed as 0.5)
[8] = at 50.0 µM (retest, dose inferred, filed as 5.0)

Structure (SMILES) | growth inhibition [1, 7] | growth inhibition [1, 8] | growth inhibition ([1]; at 50.0 µM) | growth inhibition [2, 7] | growth inhibition [2, 8] | growth inhibition ([2]; at 50.0 µM) | growth inhibition [3, 7] | growth inhibition [3, 8] | growth inhibition ([3]; at 50.0 µM) | growth inhibition [4, 7] | growth inhibition [4, 8] | growth inhibition ([4]; at 50.0 µM) | growth inhibition [5, 7] | growth inhibition [5, 8] | growth inhibition ([5]; at 50.0 µM) | growth inhibition [6, 7] | growth inhibition [6, 8] | growth inhibition ([6]; at 50.0 µM)
CCCCCCC1N=C(N)N=C(N)N1c1cccc(Cl)c1 (stereo unspecified) | 17% | 61% | -25.1% | 10% | 56% | 48.8% | 8% | 55% | 46.4% | 1% | 24% | -53.5% | 34% | 81% (active) | 52.9% | 7% | 98% (active) | 89.6% (active)
Cc1cc(O)c(O)c(C(C)(C)CC(C)(C)C)c1 | 36% | 87% (active) | 91.3% (active) | 38% | 83% (active) | 92.5% (active) | 97% (active) | 100% (active) | – | 78% (active) | 100% (active) | – | 94% (active) | 99% (active) | – | 23% | 73% (active) | 91.2% (active)
Cn1ccc(=Nc2ccc(NC(=O)c3ccc(N=c4ccn(C)c5ccc([N+](=O)[O-])cc45)cc3)cc2)cc1 | 86% (active) | 98% (active) | 79.7% (active) | 80% (active) | 98% (active) | 87.4% (active) | 92% (active) | 98% (active) | 87.3% (active) | – | – | – | 93% (active) | 99% (active) | 87.5% (active) | 72% (active) | 95% (active) | 84.8% (active)
COC(=O)Nc1nc2ccc(C3(c4ccc(F)cc4)OCCO3)cc2[nH]1 | 25% | 51% | -6.5% | 9% | 67% | 35% | 20% | 55% | 79% (active) | 11% | 36% | 56.2% | – | – | – | 18% | 76% (active) | 80% (active)
COc1cccc2c1C(=O)c1c(O)c3c(c(O)c1C2=O)C[C@@](O)(C(=O)CO)C[C@@H]3OC1CC(OC(C)=O)C(OC(C)=O)C(C)O1 (stereo partly specified) | 71% (active) | 98% (active) | 86.8% (active) | 36% | 99% (active) | 87.5% (active) | 37% | 99% (active) | 90% (active) | – | – | – | 42% | 99% (active) | 88.9% (active) | 48% | 97% (active) | 91.6% (active)
CCOc1cc(F)c([N+](=O)[O-])cc1[N+](=O)[O-] | 92% (active) | 99% (active) | 98.7% (active) | 94% (active) | 100% (active) | 54.4% | 96% (active) | 99% (active) | 51.5% | 97% (active) | 100% (active) | 98.4% (active) | – | – | – | 92% (active) | 100% (active) | 98.5% (active)
O=C1/C(=C/c2ccccn2)CCc2ccccc21 | 30% | 94% (active) | 84.7% (active) | 17% | 95% (active) | 89.5% (active) | 11% | 85% (active) | 83.4% (active) | 32% | 92% (active) | 46.2% | – | – | – | -15% | 97% (active) | 84.2% (active)
O=C(CBr)c1ccc(OC(=O)c2ccccc2)cc1 | 97% (active) | 99% (active) | 45.3% | 100% (active) | 99% (active) | 13.1% | 100% (active) | 100% (active) | 18.4% | – | – | – | 100% (active) | 100% (active) | 45.8% | 62% | 98% (active) | 74.5% (active)
CC1=NN(c2ccccc2)C(=O)C1(Br)Br | 37% | 64% | 92.7% (active) | 44% | 71% (active) | 94% (active) | 23% | 99% (active) | – | 43% | 99% (active) | – | 49% | 98% (active) | – | 32% | 58% | 93.3% (active)
OC(c1cc2ccc(C(F)(F)F)cc2c2cc(C(F)(F)F)ccc12)C1CCCCN1 (stereo unspecified) | 85% (active) | 98% (active) | 89.6% (active) | 77% (active) | 98% (active) | 92% (active) | 96% (active) | 98% (active) | 88.9% (active) | – | – | – | 91% (active) | 99% (active) | 85.5% (active) | 97% (active) | 97% (active) | 85.7% (active)
O=C1c2ccccc2Cc2cccc(Cl)c21 | 15% | 72% (active) | 88.5% (active) | 6% | 15% | 24.3% | 4% | 13% | 28.6% | 0% | 5% | 17.4% | 1% | 19% | 13.8% | 2% | 17% | 33%

Reference: PubChem BioAssay (NCI)
